In PMC7862700, “An all-to-all approach to the identification of sequence-specific readers for epigenetic DNA modifications on cytosine”:

How the values were obtained:
Experiment in all cases: DAPPL (digital affinity profiling via proximity ligation, sequencing); 10 mM Tris-HCl pH 7.5, 50 mM NaCl, 1 mM DTT, 4% glycerol, room temperature, 30 min; GST-TFs on glutathione beads, 16-mer random dsDNA library, 0.1% formaldehyde crosslink after washing; high values mean tight binding
FEV = target: T1, FEV (Homo sapiens, UniProt Q99581 1-238); details: protein: recombinant; tags: N-terminal GST; dsDNA, one strand shown
T1 sequence: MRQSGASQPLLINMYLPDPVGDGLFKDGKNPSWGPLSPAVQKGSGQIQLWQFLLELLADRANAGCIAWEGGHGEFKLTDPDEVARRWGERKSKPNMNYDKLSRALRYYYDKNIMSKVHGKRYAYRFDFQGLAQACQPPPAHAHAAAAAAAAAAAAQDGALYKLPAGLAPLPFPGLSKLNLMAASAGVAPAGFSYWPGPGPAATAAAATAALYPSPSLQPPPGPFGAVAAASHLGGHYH
How it was run: (§1)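 Sequencing on an Illumina NextSeq500 followed washing, crosslinking with 0.1% formaldehyde, proximity ligation (BsaI/T4 ligase, 1 h, 37 °C) and PCR amplification of pools that had been incubated for 30 min at room temperature with 200 nmole of a random double-stranded 16-mer DNA library in Tris/NaCl/DTT/glycerol buffer. Each pool held DNA-barcoded human transcription factors, expressed in yeast as GST fusions and captured on glutathione beads, plus a tag-only sample. Binding signal is a hexamer's read frequency for a factor divided by its frequency in the tag-only sample.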

ETV5 = ETV5 (Homo sapiens, UniProt P41161 1-510); details: protein: recombinant; tags: N-terminal GST; dsDNA, one strand shown
ETV5, sequence (P41161 whole entry): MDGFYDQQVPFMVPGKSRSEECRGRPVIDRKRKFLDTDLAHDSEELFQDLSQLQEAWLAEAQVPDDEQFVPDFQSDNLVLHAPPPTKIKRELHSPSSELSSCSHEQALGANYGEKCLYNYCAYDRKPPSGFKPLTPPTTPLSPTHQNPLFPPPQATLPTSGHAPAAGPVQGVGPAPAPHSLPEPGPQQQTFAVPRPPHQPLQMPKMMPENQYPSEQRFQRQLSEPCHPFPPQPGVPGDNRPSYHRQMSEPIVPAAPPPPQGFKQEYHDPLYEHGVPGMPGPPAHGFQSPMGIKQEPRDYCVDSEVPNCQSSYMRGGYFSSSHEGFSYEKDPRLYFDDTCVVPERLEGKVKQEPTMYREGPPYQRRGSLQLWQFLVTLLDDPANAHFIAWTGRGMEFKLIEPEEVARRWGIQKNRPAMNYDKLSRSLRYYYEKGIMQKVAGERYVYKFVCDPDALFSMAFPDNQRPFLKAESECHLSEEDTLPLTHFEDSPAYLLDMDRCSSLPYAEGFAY
How it was run: as §1

HSF1 = HSF1 (Homo sapiens, UniProt Q00613 1-529); details: protein: recombinant; tags: N-terminal GST; chain copies: 3; dsDNA, one strand shown
HSF1, sequence (Q00613 whole entry): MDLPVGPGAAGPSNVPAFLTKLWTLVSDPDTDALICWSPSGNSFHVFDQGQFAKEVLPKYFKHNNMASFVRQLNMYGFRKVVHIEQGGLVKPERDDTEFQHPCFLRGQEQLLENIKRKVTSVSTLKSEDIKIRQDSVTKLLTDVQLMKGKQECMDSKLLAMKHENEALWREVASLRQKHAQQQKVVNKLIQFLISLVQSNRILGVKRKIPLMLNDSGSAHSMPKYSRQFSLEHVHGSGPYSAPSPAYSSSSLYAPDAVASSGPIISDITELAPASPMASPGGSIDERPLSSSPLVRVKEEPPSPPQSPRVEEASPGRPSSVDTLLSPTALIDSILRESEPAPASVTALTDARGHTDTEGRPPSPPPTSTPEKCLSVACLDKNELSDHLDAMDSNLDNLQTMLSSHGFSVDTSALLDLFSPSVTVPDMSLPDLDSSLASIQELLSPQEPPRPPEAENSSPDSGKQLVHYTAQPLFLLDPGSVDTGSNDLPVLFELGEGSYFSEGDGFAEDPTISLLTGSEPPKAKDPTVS
How it was run: as §1

SPIC = target: T2, SPIC (Homo sapiens, UniProt Q8N5J4 1-248); details: protein: recombinant; tags: N-terminal GST; dsDNA, one strand shown
T2 sequence: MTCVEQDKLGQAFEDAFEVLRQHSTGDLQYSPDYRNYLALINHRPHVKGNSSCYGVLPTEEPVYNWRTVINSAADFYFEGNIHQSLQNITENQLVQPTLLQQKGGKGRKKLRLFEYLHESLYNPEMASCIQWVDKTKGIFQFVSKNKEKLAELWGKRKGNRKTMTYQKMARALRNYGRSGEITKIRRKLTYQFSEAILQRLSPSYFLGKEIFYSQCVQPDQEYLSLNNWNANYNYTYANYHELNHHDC
How it was run: as §1

ELF4 = ELF4 (Homo sapiens, UniProt Q99607 1-663); details: protein: recombinant; tags: N-terminal GST; dsDNA, one strand shown
ELF4, sequence (Q99607 whole entry): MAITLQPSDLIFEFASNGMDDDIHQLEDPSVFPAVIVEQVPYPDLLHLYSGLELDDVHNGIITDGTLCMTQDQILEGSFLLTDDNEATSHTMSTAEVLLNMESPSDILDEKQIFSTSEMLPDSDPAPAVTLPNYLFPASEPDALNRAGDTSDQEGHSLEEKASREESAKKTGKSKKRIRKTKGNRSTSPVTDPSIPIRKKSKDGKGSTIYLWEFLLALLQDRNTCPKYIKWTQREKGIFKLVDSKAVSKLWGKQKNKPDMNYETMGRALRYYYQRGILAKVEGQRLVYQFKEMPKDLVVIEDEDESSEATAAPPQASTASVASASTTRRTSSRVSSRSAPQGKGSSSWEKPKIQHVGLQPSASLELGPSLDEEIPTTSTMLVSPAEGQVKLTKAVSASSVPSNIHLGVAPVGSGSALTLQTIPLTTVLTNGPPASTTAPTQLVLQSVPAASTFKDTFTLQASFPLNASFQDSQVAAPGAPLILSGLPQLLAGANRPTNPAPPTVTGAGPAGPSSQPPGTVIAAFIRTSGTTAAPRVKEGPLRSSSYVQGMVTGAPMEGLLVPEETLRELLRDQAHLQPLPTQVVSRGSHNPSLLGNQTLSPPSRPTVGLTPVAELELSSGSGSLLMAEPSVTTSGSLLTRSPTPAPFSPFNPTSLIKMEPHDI
How it was run: as §1

ELK4 = target: T3, ELK4 (Homo sapiens, UniProt P28324-2 1-405); details: protein: recombinant; tags: N-terminal GST; dsDNA, one strand shown
T3 sequence: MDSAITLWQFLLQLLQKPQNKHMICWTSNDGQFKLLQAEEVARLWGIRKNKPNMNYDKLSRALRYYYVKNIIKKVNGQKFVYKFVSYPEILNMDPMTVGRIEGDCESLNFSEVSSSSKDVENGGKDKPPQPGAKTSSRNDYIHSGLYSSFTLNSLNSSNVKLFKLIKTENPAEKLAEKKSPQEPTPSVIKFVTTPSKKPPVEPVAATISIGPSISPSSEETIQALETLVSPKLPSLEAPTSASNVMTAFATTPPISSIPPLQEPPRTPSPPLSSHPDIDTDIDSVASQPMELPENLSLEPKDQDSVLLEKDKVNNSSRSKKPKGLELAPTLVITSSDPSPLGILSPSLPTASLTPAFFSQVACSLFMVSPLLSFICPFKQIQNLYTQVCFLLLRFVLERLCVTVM
How it was run: as §1

ETV2 = target: T4, ETV2 (Homo sapiens, UniProt O00321 1-342); details: protein: recombinant; tags: N-terminal GST; dsDNA, one strand shown
T4 sequence: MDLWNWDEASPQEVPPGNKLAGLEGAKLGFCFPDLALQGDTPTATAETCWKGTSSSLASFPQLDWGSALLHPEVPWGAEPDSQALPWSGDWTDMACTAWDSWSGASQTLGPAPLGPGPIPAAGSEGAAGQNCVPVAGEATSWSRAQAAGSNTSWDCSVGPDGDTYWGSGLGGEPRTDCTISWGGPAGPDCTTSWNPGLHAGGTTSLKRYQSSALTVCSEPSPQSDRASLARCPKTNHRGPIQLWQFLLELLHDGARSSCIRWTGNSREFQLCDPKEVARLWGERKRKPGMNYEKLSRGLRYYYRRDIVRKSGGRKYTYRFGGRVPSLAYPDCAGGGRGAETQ
How it was run: as §1

ELF3 = target: T5, ELF3 (Homo sapiens, UniProt P78545 1-371); details: protein: recombinant; tags: N-terminal GST; dsDNA, one strand shown
T5 sequence: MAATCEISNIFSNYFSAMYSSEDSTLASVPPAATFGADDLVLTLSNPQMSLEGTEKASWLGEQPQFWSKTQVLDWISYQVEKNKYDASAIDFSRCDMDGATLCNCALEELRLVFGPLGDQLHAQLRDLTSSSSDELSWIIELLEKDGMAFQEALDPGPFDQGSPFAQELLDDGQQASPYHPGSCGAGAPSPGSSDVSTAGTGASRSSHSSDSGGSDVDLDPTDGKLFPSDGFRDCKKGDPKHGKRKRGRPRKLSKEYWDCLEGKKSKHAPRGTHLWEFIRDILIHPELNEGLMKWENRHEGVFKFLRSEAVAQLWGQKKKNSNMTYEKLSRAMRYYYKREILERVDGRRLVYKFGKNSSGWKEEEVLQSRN
How it was run: as §1

CRX = CRX (Homo sapiens, UniProt O43186 1-299); details: protein: recombinant; tags: N-terminal GST; dsDNA, one strand shown
CRX, sequence (O43186 whole entry): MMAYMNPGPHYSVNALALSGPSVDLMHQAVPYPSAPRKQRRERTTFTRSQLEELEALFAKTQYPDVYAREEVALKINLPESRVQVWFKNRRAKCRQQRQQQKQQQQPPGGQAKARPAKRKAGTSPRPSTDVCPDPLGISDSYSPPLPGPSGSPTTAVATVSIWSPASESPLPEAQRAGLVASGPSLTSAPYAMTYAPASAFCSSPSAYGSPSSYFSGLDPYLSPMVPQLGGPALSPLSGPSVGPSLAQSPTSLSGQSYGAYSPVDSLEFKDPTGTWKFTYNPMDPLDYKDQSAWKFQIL
How it was run: as §1

ERF = target: T6, ERF (Homo sapiens, UniProt P50548 1-548); details: protein: recombinant; tags: N-terminal GST; dsDNA, one strand shown
T6 sequence: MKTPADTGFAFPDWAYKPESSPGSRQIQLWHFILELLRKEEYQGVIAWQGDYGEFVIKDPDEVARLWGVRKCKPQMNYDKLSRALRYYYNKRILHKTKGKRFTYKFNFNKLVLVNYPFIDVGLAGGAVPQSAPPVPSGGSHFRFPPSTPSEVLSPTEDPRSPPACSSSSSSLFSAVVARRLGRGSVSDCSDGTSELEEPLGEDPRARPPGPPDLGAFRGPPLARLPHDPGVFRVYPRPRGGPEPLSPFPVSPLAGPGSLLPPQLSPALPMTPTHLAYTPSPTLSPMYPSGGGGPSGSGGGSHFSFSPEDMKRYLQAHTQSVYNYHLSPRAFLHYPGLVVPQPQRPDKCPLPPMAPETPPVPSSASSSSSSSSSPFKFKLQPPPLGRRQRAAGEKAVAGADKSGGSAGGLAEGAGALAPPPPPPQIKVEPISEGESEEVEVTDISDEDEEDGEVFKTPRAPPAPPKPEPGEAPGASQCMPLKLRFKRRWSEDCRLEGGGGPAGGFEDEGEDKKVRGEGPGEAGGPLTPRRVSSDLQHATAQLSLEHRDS
How it was run: as §1

ETV3L = target: T7, ETV3L (Homo sapiens, UniProt Q6ZN32 1-361); details: protein: recombinant; tags: N-terminal GST; dsDNA, one strand shown
T7 sequence: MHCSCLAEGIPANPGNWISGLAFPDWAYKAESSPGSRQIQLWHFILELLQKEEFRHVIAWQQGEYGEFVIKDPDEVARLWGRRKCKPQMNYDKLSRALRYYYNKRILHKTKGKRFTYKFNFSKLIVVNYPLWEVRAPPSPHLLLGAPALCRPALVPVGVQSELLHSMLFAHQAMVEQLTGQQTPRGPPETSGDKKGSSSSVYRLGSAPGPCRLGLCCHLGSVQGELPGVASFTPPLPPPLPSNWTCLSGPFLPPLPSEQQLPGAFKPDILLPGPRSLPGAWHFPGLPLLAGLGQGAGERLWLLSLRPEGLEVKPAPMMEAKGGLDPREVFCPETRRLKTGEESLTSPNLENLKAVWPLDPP
How it was run: as §1

ETS2 = target: T8, ETS2 (Homo sapiens, UniProt P15036 1-469); details: protein: recombinant; tags: N-terminal GST; dsDNA, one strand shown
T8 sequence: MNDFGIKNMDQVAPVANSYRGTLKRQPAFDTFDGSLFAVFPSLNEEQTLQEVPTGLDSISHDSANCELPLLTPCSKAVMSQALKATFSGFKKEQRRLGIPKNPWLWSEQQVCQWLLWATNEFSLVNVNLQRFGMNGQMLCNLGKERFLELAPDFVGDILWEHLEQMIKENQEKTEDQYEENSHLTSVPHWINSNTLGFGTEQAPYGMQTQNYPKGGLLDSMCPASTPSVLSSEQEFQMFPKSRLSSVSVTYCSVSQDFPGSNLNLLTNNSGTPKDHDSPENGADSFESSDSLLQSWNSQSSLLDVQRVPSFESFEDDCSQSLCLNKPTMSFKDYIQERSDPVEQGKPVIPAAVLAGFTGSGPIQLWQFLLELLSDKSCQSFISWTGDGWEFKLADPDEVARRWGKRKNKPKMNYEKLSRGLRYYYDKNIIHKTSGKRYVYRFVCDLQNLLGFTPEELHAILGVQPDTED
How it was run: as §1

SPDEF = target: T9, SPDEF (Homo sapiens, UniProt O95238 1-335); details: protein: recombinant; tags: N-terminal GST; dsDNA, one strand shown
T9 sequence: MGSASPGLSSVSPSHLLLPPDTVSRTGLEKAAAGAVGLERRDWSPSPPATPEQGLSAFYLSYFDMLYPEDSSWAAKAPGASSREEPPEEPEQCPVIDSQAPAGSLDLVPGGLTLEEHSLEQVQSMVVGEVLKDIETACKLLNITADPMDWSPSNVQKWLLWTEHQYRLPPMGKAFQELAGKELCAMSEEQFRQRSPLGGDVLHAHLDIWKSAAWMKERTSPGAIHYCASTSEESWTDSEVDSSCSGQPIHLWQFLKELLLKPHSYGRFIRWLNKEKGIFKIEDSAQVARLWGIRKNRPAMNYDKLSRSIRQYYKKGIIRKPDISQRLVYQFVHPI
How it was run: as §1

ETV7 = target: T10, ETV7 (Homo sapiens, UniProt Q9Y603 1-341); details: protein: recombinant; tags: N-terminal GST; dsDNA, one strand shown
T10 sequence: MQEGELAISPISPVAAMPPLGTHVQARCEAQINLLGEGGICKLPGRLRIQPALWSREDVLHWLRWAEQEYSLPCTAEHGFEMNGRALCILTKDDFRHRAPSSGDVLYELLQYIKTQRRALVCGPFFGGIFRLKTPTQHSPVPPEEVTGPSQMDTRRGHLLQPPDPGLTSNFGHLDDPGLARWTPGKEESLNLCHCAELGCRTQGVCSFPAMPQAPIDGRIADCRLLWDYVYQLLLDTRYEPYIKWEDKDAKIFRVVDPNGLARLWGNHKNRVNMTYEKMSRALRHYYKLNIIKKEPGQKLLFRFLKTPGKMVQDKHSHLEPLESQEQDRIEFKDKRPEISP
How it was run: as §1

ELF5 = target: T11, ELF5 (Homo sapiens, UniProt Q9UKW6-2 1-255); details: protein: recombinant; tags: N-terminal GST; dsDNA, one strand shown
T11 sequence: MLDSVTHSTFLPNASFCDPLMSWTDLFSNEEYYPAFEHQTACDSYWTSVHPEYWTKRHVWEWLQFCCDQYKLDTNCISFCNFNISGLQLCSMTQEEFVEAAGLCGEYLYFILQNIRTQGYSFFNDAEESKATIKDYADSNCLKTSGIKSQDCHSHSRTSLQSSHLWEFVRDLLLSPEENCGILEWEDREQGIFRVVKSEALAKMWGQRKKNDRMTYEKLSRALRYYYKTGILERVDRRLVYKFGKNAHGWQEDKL
How it was run: as §1

ETV3 = target: T12, ETV3 (Homo sapiens, UniProt P41162-2 1-143); details: protein: recombinant; tags: N-terminal GST; dsDNA, one strand shown
T12 sequence: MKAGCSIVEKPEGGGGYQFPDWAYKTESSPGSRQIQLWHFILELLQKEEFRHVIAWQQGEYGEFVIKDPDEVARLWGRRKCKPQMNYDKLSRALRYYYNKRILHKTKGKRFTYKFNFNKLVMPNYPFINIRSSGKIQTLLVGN
How it was run: as §1

ETV6 = ETV6 (Homo sapiens, UniProt P41212 1-452); details: protein: recombinant; tags: N-terminal GST; dsDNA, one strand shown
ETV6, sequence (P41212 whole entry): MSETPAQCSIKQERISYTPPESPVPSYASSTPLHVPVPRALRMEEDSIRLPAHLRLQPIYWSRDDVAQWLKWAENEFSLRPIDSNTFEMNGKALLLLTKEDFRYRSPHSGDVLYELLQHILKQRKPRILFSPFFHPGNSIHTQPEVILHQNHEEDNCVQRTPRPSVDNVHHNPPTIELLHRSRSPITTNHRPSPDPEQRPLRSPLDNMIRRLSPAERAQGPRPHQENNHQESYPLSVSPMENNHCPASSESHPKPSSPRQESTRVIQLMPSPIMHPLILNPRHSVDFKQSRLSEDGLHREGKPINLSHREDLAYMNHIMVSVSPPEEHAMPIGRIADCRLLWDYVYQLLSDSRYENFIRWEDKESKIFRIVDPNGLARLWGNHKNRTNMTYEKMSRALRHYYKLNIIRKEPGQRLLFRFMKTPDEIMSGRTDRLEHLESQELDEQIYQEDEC
How it was run: as §1

Sequence: TAGAAT
- binding signal (FEV): 1.04 fold enrichment (6-mer frequency, TF over GST control)
- binding signal (ETV5): 1.03 fold enrichment (6-mer frequency, TF over GST control)
- binding signal (HSF1): 3.07 fold enrichment (6-mer frequency, TF over GST control)
- binding signal (SPIC): 1.04 fold enrichment (6-mer frequency, TF over GST control)
- binding signal (ELF4): 1.13 fold enrichment (6-mer frequency, TF over GST control)
- binding signal (ELK4): 1.14 fold enrichment (6-mer frequency, TF over GST control)
- binding signal (ETV2): 1.06 fold enrichment (6-mer frequency, TF over GST control)
- binding signal (ELF3): 1.19 fold enrichment (6-mer frequency, TF over GST control)
- binding signal (CRX): 1.83 fold enrichment (6-mer frequency, TF over GST control)
- binding signal (ERF): 1.17 fold enrichment (6-mer frequency, TF over GST control)
- binding signal (ETV3L): 1.09 fold enrichment (6-mer frequency, TF over GST control)
- binding signal (ETS2): 1.06 fold enrichment (6-mer frequency, TF over GST control)
- binding signal (SPDEF): 1.07 fold enrichment (6-mer frequency, TF over GST control)
- binding signal (ETV7): 1.13 fold enrichment (6-mer frequency, TF over GST control)
- binding signal (ELF5): 1.08 fold enrichment (6-mer frequency, TF over GST control)
- binding signal (ETV3): 1.05 fold enrichment (6-mer frequency, TF over GST control)
- binding signal (ETV6): 1.15 fold enrichment (6-mer frequency, TF over GST control)
